# High-throughput results: PubChem BioAssay, several laboratories
# The list is not random: actives were taken first. Their share in the collection is about 5.7%.
# FAS-TE inh: blocks the thioesterase domain of human fatty acid synthase. P49327. recombinant FAS-TE, OMFH fluorogenic substrate, fluorescence endpoint. inhibition, % at 15 µM. 360,000 tested, 0.67% active;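 active means compounds whose normalised, plate-corrected inhibition of enzyme fluorescence in the single-dose primary screen is 50% or more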;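 further: 0% = DMSO with enzyme and 100% = substrate without enzyme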
# Myeloid diff MLP: myeloid differentiation induction. ER-HoxA9 myeloid progenitors, lysozyme-GFP differentiation, flow cytometry. calls only at 10 µM. 360,000 tested, 1% active. AID 624256;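 active means normalized GFP-positive differentiation at or above the plate's own cutoff, the solvent-only control mean plus 3 SD; inconclusive means no clear call, values can overlap the other calls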;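 further: cells exposed to compound for four days before flow analysis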
# MPTP block: blocks calcium-induced mitochondrial swelling; isolated mouse mitochondria, Ca2+ swelling absorbance, 30 min; inhibition, % at 10 µM; 360,000 tested, 1.4% active;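 active means inhibition of 50% or more, scaled per plate between neutral and stimulator controls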;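 further: 0% = DMSO wells given calcium and 100% = 1 mM EGTA wells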
# GRIN3A LBD mod: modulators (binders) of human NR3A ligand-binding domain | NR3A LBD differential scanning fluorimetry, Tm shift; 0% = protein alone, 100% = glycine-bound protein | Tm shift relative to glycine control, % at 25 µM | 340,000 tested, 2.5% active;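 active means melting temperature shift of at least 10% of the positive control shift, at one fixed dose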
# rCAG binder: r(CAG) repeat RNA binding | TO-PRO-1 dye displacement fluorescence | inhibition, % at 3 µM | 370,000 tested, 1.3% active;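 active means inhibition above the plate cutoff, the mean of all test compounds on that plate plus 3 SD, cut at about 35% in these data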;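 further: 0% = DMSO alone and 100% = 100 µM mitoxantrone as full dye displacement; higher means more dye released from RNA so lower well fluorescence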
# Rh123 counter: membrane potential counter-screen of mitochondrial pore inhibitors; shares compounds with MPTP block; isolated mitochondria, Rhodamine 123 fluorescence; inhibition, % at 10 µM; 5,000 tested, 78% active; AID 624504; in the data active means inhibition above about 22%;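 further: 0% = DMSO vehicle and 100% = positive control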
# MPTP swell DR: dose response confirmation of mitochondrial permeability transition pore inhibitors | IC50, µM | isolated mitochondria swelling, absorbance | shares compounds with MPTP block | 780 tested, 58% active; in the data active means IC50 below about 20 µM
# MPTP counter DR: counter-screen for mitochondrial permeability transition pore inhibitors, dose response; IC50, µM; 780 tested, 49% active; shares compounds with MPTP block; isolated mitochondria counterscreen, fluorescence read-out; in the data active means IC50 below about 80 µM
# Numbers without * were called inactive; i = inactive; ? = inconclusive; nt = no result shown; + = active, no number.
SMILES,FAS-TE inh,Myeloid diff MLP,MPTP block,GRIN3A LBD mod,rCAG binder,Rh123 counter,others
O=C1/C(=C\c2cccc(O)c2)SC(=S)N1Cc1ccccc1,14.3,i,4.0,4.7,25.0,nt,
Cc1ccc(Nc2ccc(S(=O)(=O)N3CCOCC3)cc2[N+](=O)[O-])cc1C,28.9,i,4.5,-1.1,4.3,nt,
O=C(Nc1ccc([N+](=O)[O-])cc1)C1CC1(c1ccccc1)c1ccccc1 (stereo not drawn),11.6,i,92.1*,6.2,0.7,86.7*,
Cc1cc(NC(=O)CSc2nc3[nH]c(=O)cc(O)c3s2)ccc1Br,-4.2,i,-0.4,-0.4,23.6,nt,
Cc1ccc(Cn2cc(CN3[C@H](CC(C)C)COc4cc(Br)ccc4S3(=O)=O)nn2)cc1,nt,nt,nt,nt,0.2,nt,
CCN(CC)CCCNC(=S)N(CCO)Cc1cc2cc3c(cc2[nH]c1=O)OCCO3,-4.5,i,-1.1,7.0,14.3,nt,
O=C1Nc2cnc(Cl)nc2Nc2ccc(Cl)cc21,nt,nt,nt,nt,3.4,nt,
CC1(C(=O)NCc2ccc(C(F)(F)F)cc2)CCN1Cc1ccccc1OC(F)F (stereo not drawn),17.3,i,1.7,nt,-0.1,nt,
Clc1cccc(Cc2c(-c3cccc(Cl)c3)nc3ccc(Br)cn23)c1,20.8,i,0.8,nt,10.1,nt,
Cc1sc2ncnc(NCC3COc4ccccc4O3)c2c1C (stereo not drawn),19.1,+,100.4*,1.0,-4.3,94.6*,
Cc1ccc2occ(/C=N/NC(=O)c3ccc(Cl)cc3)c(=O)c2c1,4.0,i,-1.5,-3.9,-0.5,nt,
Cn1c(=O)n(CCO)c(=O)c2c1nc(Br)n2Cc1ccccc1,-2.3,i,-0.3,-1.3,-1.5,nt,
CC(C)c1ccc(NC(=O)Nc2nc(C(N)CCc3ccccc3)cs2)cc1 (stereo not drawn),-28.1,nt,4.6,nt,30.4,nt,
CCN=C1S/C(=C\c2ccc(O)c(OCC)c2)C(=O)N1CC,1.4,i,0.5,-0.9,9.9,nt,
Cc1ccc(NC(=O)c2ncn(CC(=O)NCc3ccccc3)n2)cc1C,-3.9,i,-0.3,0.3,3.6,nt,
OCCC1CN(Cc2cccc3c2OCO3)CCN1C1CCCC1 (stereo not drawn),-7.8,i,0.4,-1.4,-3.1,nt,
CC[n+]1c(/C=C2\Sc3ccccc3N2C)ccc2cccc(C)c21,-23.4,?,106.5*,-3.1,-162.5,100.3*,
CCOC(=O)c1cccc(NC(=O)/C=C/c2ccc([N+](=O)[O-])cc2)c1,15.0,i,92.2*,5.4,6.6,78.2*,
O=C(CCc1nnc2n(Cc3ccc(F)cc3)c(=O)c3ccccc3n12)N1CCN(c2ccccn2)CC1,22.0,i,-0.1,1.0,4.3,nt,
O=[N+]([O-])c1cc(S(=O)(=O)C(F)(F)F)ccc1Sc1nc2ccccc2[nH]1,19.9,?,56.6*,-3.2,8.7,90.7*,
O=Cc1ccc(OCC(=O)NCC2CCCO2)cc1 (stereo not drawn),-4.4,i,64.5*,-5.2,0.4,0.2,MPTP swell DR=>100;MPTP counter DR=>80
CCN=C1S/C(=C\c2cc(OCC)c(O)cc2Br)C(=O)N1CC,1.4,i,66.9*,5.4,23.9,70.6*,
CCOC(=O)/C(=C\Nc1ccccc1C(F)(F)F)Sc1ncc(C(F)(F)F)cc1Cl,19.0,i,95.1*,-0.2,-0.2,0.6,MPTP swell DR=i;MPTP counter DR=>80
O=C(Nc1ccc(Cl)cc1)Nc1nnc(SCc2ccccc2)s1,0.0,i,86.5*,-1.0,5.4,89.3*,
Cc1nn(-c2ccc(NC(=O)c3ccncc3)cc2)c(C)c1Cl,-9.3,i,80.2*,-0.8,-3.8,79.3*,
C=CCNCCCOc1ccc(C)cc1Br,-6.4,i,81.1*,0.8,-1.0,1.8,MPTP swell DR=15.5*;MPTP counter DR=>80
COc1ccc(CNC(=O)c2c(O)c3cccc4c3n(c2=O)CCC4)cc1,15.3,i,81.4*,-0.7,2.5,-13.6,
CN(c1ccccc1C(=O)Nc1ccc(CC#N)cc1)S(=O)(=O)c1ccccc1,0.4,nt,-0.2,-0.4,-5.6,nt,
O=C(Oc1ccc2ccc(OC(=O)N3CCCCCC3)cc2c1)N1CCCCCC1,30.1,i,69.1*,-3.4,-3.4,81.5*,
